Experimental data: PubChem BioAssay (NCATS)
Inconclusive results are not listed. A call without a number means that no potency is given here. Calls of active or inactive are those of the source. Calls follow the shape of the dose curve; as a rule, active = well fitted inhibition curve with a large enough effect; inconclusive = small, poorly fitted or top-dose-only effect; inactive = flat fitted curve, though single readings scatter.

What follows are molecules tested against Aldehyde dehydrogenase, mitochondrial (Homo sapiens) (UniProt P05091) (assay: qHTS for Inhibitors of the Aldehyde Dehydrogenase Family (ALDH2) Primary screen (AID 2061308; also: nearly all actives have a fitted effect of over 55% in size)). Settings: ALDH2 enzyme inhibition qHTS, 1536-well; series mostly up to 56 µM.

Structure (SMILES) | Potency
COc1cc(CCc2cc(NC(=O)c3ccc(N4CC(C)NC(C)C4)cc3)n[nH]2)cc(OC)c1 (stereo not given) | inactive
CCCC(Nc1nc(-c2ccc(NC(=O)NCC)c(OC)c2)ncc1C)c1cccnc1 (stereo not given) | inactive
Cc1ccccc1CN1CCn2c1nc1c(c2=O)CN(Cc2ccccc2)CC1 | inactive
O=C(NC/C=C/CN1CCN(c2cccc(Cl)c2Cl)CC1)c1ccc(-c2ccccn2)cc1 | inactive
NC(=O)c1ccc(F)c2c1C[C@@H](N(C1CCC1)C1CCC1)CO2 | inactive
CC[C@@H](N)CNc1ccnc(-c2cc(-c3cnn(C)c3)ccc2O)n1 | inactive
Nc1nc(CC(=O)Nc2ccc(CCNCC(O)c3ccccc3)cc2)cs1 (stereo not given) | inactive
FC(F)(F)c1cc(C(F)(F)F)c2ccc3nc(-c4nnco4)cn3c2n1 | inactive
Cc1c(OCc2cccc(-c3ccc(C(=O)O)cc3)c2)cc2c(c1C)C(=O)C(C1CCCC1)C2 (stereo not given) | inactive
CN(CCc1ccc(Nc2ncc(-c3cccnc3)s2)cc1)Cc1ccccc1 | inactive
O=C(O)[C@@H]1C[C@H]2C[C@@H](CCc3nn[nH]n3)CC[C@H]2CN1 | inactive
CN(C)CC(c1ccc(O)cc1)C1(O)CCCCC1 (stereo not given) | inactive
CCOc1ccc(-n2c([C@@H](C)N(Cc3cccnc3)C(=O)Cc3ccc(OC(F)(F)F)cc3)nc3ncccc3c2=O)cc1 | inactive
CC(C)c1ccc(-c2cc(=O)c3ccccc3o2)cc1 | inactive
Cc1cc(C)c(-c2csc(NC(=O)c3ccccc3)n2)c(C)c1 | inactive
O=C(c1ccc(F)cc1)C1CCN(CCn2c(=O)nc3n(c2=O)CCCC3)CC1 | inactive
CCOC(=O)CCC(=O)O[C@H]1[C@H](O[C@@H]2[C@@H](C)[C@H](O[C@H]3C[C@@](C)(OC)[C@@H](O)[C@H](C)O3)[C@@H](C)C(=O)O[C@H](CC)[C@@](C)(O)[C@H](O)[C@@H](C)C(=O)[C@H](C)CC2(C)O)O[C@H](C)C[C@@H]1N(C)C (stereo not given in full) | inactive
CC(C)c1nc(-c2ccc(NC(=O)Nc3cccc(C(F)(F)F)c3)c3ccccc23)c2c(N)nccn12 | inactive
C[C@@H]1C(=O)O[C@H]2CC34[C@H]5C[C@@H](C(C)(C)C)C36[C@@H](OC(=O)[C@@H]6O)OC4(C(=O)O5)[C@]21O (stereo not given in full) | inactive
CC(=O)N(C)C1(c2ccccc2)CCN(CCC[C@]2(c3ccc(Cl)c(Cl)c3)CCCN(C(=O)c3ccccc3)C2)CC1 | inactive

Structure (SMILES) | Potency
COc1ccc(C(=O)NCc2cc(C(C)C)no2)cc1OC1CCN(C)CC1 | inactive
Cc1onc(-c2ccccc2)c1C(=O)N1CCN(c2ccc([N+](=O)[O-])cc2Cl)CC1 | inactive
C=C[C@]1(C)C[C@@H](OC(=O)CSC2C[C@H]3CC[C@@H](C2)N3C)[C@]2(C)[C@H](C)CC[C@]3(CCC(=O)[C@H]32)[C@@H](C)[C@@H]1O (stereo not given in full) | inactive
COc1cc(-n2cnc3cc(-c4ccc(Cl)cc4)sc3c2=O)ccc1OCCN1CCCC1 | inactive
COc1cc(N2CCOCC2)ccc1NC(=O)c1csc(-c2cccnc2)n1 | inactive
CNc1nc(NCc2ccc(NS(C)(=O)=O)cc2Cl)cc(-c2ccccn2)n1 | inactive
O=C(NCc1cccc(O)c1)c1cc2cc(F)ccc2[nH]1 | inactive
CC(C)(C)c1ccc2c(c1)CC[C@H]2NC(=O)Nc1cccc2[nH]ncc12 | inactive
COc1cccc(N2CCN(C3=Nc4c(F)cccc4[C@H](CC(=O)O)N3c3cc(C(F)(F)F)ccc3OC)CC2)c1 | inactive
CC1(C)CC(NC(=O)C(=O)Nc2ccc(Br)cc2)CC(C)(C)N1 | inactive
Cc1cc(C(=O)Cn2cc(C#N)ccc2=O)c(C)n1Cc1ccccc1 | inactive
Cc1cccc(C)c1OCc1cc(C(=O)N2CCC(c3ccncc3)CC2)no1 | inactive
COc1c(F)cccc1C(=O)N1C[C@@H](C)CC[C@H]1CNc1ccc(Br)cn1 | inactive
CNc1cc(OC)c(C(=O)N[C@@H]2CCN(Cc3ccccc3)[C@@H]2C)cc1Cl | inactive
CC(C)[C@@H](c1ccc(C(F)(F)F)cc1CN(Cc1cc(C(F)(F)F)cc(C(F)(F)F)c1)c1nnn(C)n1)N1CCC(C(=O)O)CC1 | inactive
O=C(Nc1ccc(S(=O)(=O)Nc2nccs2)cc1)C(c1ccccc1)c1ccccc1 | inactive
Cc1ccc(-n2nc(C(C)(C)C)cc2NC(=O)Nc2cc(COc3cccnc3)[nH]n2)cc1 | inactive
COc1ccc([C@H]2CNC(=O)C2)cc1OC1CCCC1 | inactive
COC(=O)c1sccc1S(=O)(=O)Nc1ccc(Nc2ccccc2)cc1OC | inactive
CCN[C@@H]1C[C@H](N)[C@@H](O[C@H]2OC(CN)=CC[C@H]2N)[C@H](O)[C@H]1O[C@H]1OC[C@](C)(O)[C@H](NC)[C@H]1O | inactive
